Data published in PubChem BioAssay AID1345085 (National Center for Advancing Translational Sciences (NCATS), 2018).
Inconclusive results are not listed. Activity calls are given as the source filed them. Calls follow the shape of the dose curve; as a rule, active = well fitted cell-killing curve with a large enough effect; inconclusive = small, poorly fitted or top-dose-only effect, or effect the other way; inactive = no such curve, though single readings can be large or run the other way. *1 amine or outer side, *2 acyl side, *3 side chain or, on linkers, in order; H or OH if unused. Where a SMILES comes first, the peptide text is derived from it. Bridges are numbered along the chain shown (N, C = ends). Roman numbers before positions name the chains, in order. [ ]: non-standard residue; d: D form. Actinocin(9to1) = Cc1c2oc3c(C)ccc(C(=O)[*:1])c3nc-2c(C(=O)[*:2])c(N)c1=O; NMeV = CN[C@H](C(=O)O)C(C)C; Sar = CNCC(=O)O

The compounds below were run on Tov-21-G (assay: Confirmatory qHTS for gynecologic anti-cancer compounds from libraries of approved drugs and bioactive compounds). Details: gynecologic cancer cell panel viability, ATPlite luminescence, 48 h; series mostly up to 57.7 µM; activity change, negative = viability loss: at the top concentration.
Procedure, shortened: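 ATP-based luminescent viability (ATPlite) after 48 h drug treatment at 37 °C, 5% CO2, across 57.5 uM–0.977 nM in 1:3 steps. Cells seeded at 1,000 per well 16 h beforehand; IC50 values computed, HEK 293T as selectivity control.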
% is scaled to controls: 0 for no effect and ±100 for the full control effect; potency is read from the fitted curve at half-maximal effect.
Also: nearly all actives have a fitted effect of over 55% in size.

Row | SMILES | Potency | activity change, negative = viability loss
1 | NC(=O)Nc1cc(-c2cccc(F)c2)sc1C(=O)NC1CCCNC1 (stereo unspecified) | 3.43 µM (active) | 
2 | CC[C@@]1(O)C(=O)OCc2c1cc1n(c2=O)Cc2c-1nc1ccccc1c2/C=N/OC(C)(C)C | 0.611 µM (active) | 
3 | CN(C)CCC(CSc1ccccc1)Nc1ccc(S(=O)(=O)NC(=O)c2ccc(N3CCN(Cc4ccccc4-c4ccc(Cl)cc4)CC3)cc2)cc1[N+](=O)[O-] (stereo unspecified) | 13.7 µM (active) | 
4 | CCn1c(-c2nonc2N)nc2c(C#CC(C)(C)O)ncc(OCC3CCCNC3)c21 (stereo unspecified) | 0.0306 µM (active) | 
5 | Nc1nc(Cl)nc2c1ncn2C1OC(CO)C(O)C1F (stereo unspecified) | 3.43 µM (active) | 
6 | COc1ccc(-c2ccc3c(N4CCOCC4C)nc(N4CCOCC4C)nc3n2)cc1CO (stereo unspecified) |  | -33.8% (inactive)
7 | C1CCC(C(CC2CCCCN2)C2CCCCC2)CC1 (stereo unspecified) | 12.2 µM (active) | 
8 | CNc1nc(Nc2ccc(C(=O)N3CCOCC3)cc2OC)ncc1Cl |  | -9.86% (inactive)
9 | CN(C[C@@H]1COCCO1)S(=O)(=O)Nc1ccc2ccc3ncc(-c4cnn(C)c4)cc3c(=O)c2c1 | 17.2 µM (active) | 
10 | COc1cc(Nc2ncc(F)c(Nc3ccc4c(n3)N(COP(=O)(O)O)C(=O)C(C)(C)O4)n2)cc(OC)c1OC | 1.37 µM (active) | 
11 | O=c1cc(CN2CCOCC2)occ1OCCCCCSc1ccnc2cc(C(F)(F)F)ccc12 |  | -17.4% (inactive)
12 | CC(=O)OC12COC1CC(O)C1(C)C(=O)C(O)C3=C(C)C(OC(=O)C(O)C(NC(=O)OC(C)(C)C)c4ccccc4)CC(O)(C(OC(=O)c4ccccc4)C21)C3(C)C (stereo unspecified) |  | -6.62% (inactive)
13 | CCc1nc(C(N)=O)c(Nc2ccc(N3CCC(N4CCN(C)CC4)CC3)c(OC)c2)nc1NC1CCOCC1 | 2.67 µM (active) | 
14 | CCCCc1nc2cc(/C=C/C(=O)NO)ccc2n1CCN(CC)CC | 3.06 µM (active) | 
15 | Cc1ccn(-c2ccc(-c3ncco3)cc2)c(=O)c1-c1ccc2nc(N)ncc2c1 | 6.11 µM (active) | 
16 | O=C1NC(=O)C(c2cnc3ccccn23)=C1c1cn2c3c(cccc13)CN(C(=O)N1CCOCC1)CC2 | 0.544 µM (active) | 

Row | SMILES | Potency | activity change, negative = viability loss
17 | COc1cc2c(cc1-c1c(C)noc1C)ncc1[nH]c(=O)n(C(C)c3ccccn3)c12 (stereo unspecified) | 6.85 µM (active) | 
18 | COC(C)(C)CCn1nc(Nc2c(C)cccc2C)c2cnc(Nc3ccc(OCCN4CCCC4)c(F)c3)nc21 | 1.37 µM (active) | 
19 | COc1cc2nccc(Oc3ccc(NC(=O)Nc4cc(C)on4)c(Cl)c3)c2cc1OC | 19.3 µM (active) | 
20 | Cc1c2oc3c(C)ccc(C(=O)N[C@@H]4C(=O)N[C@H](C(C)C)C(=O)N5CCC[C@H]5C(=O)N(C)CC(=O)N(C)[C@@H](C(C)C)C(=O)O[C@@H]4C)c3nc-2c(C(=O)N[C@@H]2C(=O)N[C@H](C(C)C)C(=O)N3CCC[C@H]3C(=O)N(C)CC(=O)N(C)[C@@H](C(C)C)C(=O)O[C@@H]2C)c(N)c1=O (I: T[dV]P[Sar][NMeV] / II: T[dV]P[Sar][NMeV]; ester I:1-I:C, II:1-II:C; linker I:N-II:N via Actinocin(9to1)) | 0.685 µM (active) | 
21 | Cc1ccc(C(=O)Nc2ccc(CN3CCN(C)CC3)c(C(F)(F)F)c2)cc1C#Cc1cnc2cccnn12 | 1.22 µM (active) | 
22 | CC(=O)c1cnc2ccc(-c3cc(Cl)c(O)c(Cl)c3)nc2c1NC1CCC(CN(C)C)CC1 (stereo unspecified) | 0.559 µM (active) | 
23 | CN1CCN(Cc2ccc(NC(=O)Nc3ccc(Oc4cc(NC(=O)C5CC5)ncn4)cc3)cc2C(F)(F)F)CC1 | 0.432 µM (active) | 
24 | CC(Oc1ccc2[nH]nc(/C=C/c3cnn(CCO)c3)c2c1)c1c(Cl)cncc1Cl (stereo unspecified) | 6.11 µM (active) | 
25 | O=C(CCCCCCC(=O)Nc1ccccc1)NO | 4.85 µM (active) | 
26 | CNC(=O)CN1CCC(Oc2cc3c(Nc4cccc(Cl)c4F)ncnc3cc2OC)CC1 | 7.69 µM (active) | 
27 | O=C(CCCCCCNC(=O)c1cnc(N(c2ccccc2)c2ccccc2)nc1)NO | 21.7 µM (active) | 
28 | Nc1nc(=S)c2[nH]cnc2[nH]1 |  | 31.8% (inactive)
29 | COc1cc(N2CCC(N3CCN(C)CC3)CC2)ccc1Nc1ncc(Cl)c(Nc2ccccc2S(=O)(=O)C(C)C)n1 | 6.11 µM (active) | 
30 | CN1CCCC(n2nc(Cc3ccc(Cl)cc3)c3ccccc3c2=O)CC1 (stereo unspecified) | 30.6 µM (active) | 
31 | Cc1cnc(Nc2cccc(CN3CCOCC3)c2)nc1Nc1cccc(S(=O)(=O)NC(C)(C)C)c1 | 3.06 µM (active) | 
